In PubChem BioAssay:

Experiments:
[1] = NFkB reporter suppression in cystic fibrosis bronchial cells – cell-based, uHTS hits, panel, cytotoxicity readout, dose response (AID 624344); details: CF bronchial epithelial cells, PAF-induced NFkB reporter inhibition, with PAF, run 1; at 79 µM (top of the series) unless noted
[2] = as above; details: CF bronchial epithelial cells, PAF-induced NFkB reporter inhibition, with PAF, run 2; at 79 µM (top of the series) unless noted

COc1cc(NC(=O)c2csc(-c3ccncc3)n2)cc(C(=O)Nc2cccc(C(F)(F)F)c2)c1 showed an inhibition [1] of 102% and an inhibition [2] of 105%.

Compound Cc1ccc(NC(=O)c2ccccc2NS(=O)(=O)c2ccc(Cl)s2)cc1S(=O)(=O)N1CCOCC1 has an inhibition [1] of 111% and an inhibition [2] of 95.3%.

Work on COc1ccc(S(=O)(=O)c2c(O)c3ccc(C(=O)Nc4ccccc4Cl)cc3[nH]c2=O)cc1 yielded an inhibition [1] of 96.9% and an inhibition [2] of 106%.

In the case of O=C(NCc1nc(-c2ccc(C(F)(F)F)cc2)no1)Nc1cc(Cl)cc(Cl)c1, the inhibition [1] is reported as 97.9% and the inhibition [2] is reported as 114%.

In the case of O=C(NCCCSc1ccccc1)c1cc(Br)ccc1O, the inhibition [1] is reported as 110% and the inhibition [2] is reported as 103%.

With COc1ccc(-c2oc3ccc(-c4ccc(OC)nc4)cc3c2C#CC2(O)CCCCC2)cc1 the inhibition [1] was 103% and the inhibition [2] was 103%.

COc1cccc(-c2ccc3ncnc(NCc4cccs4)c3c2)c1 gave an inhibition [1] of 117% and an inhibition [2] of 99.9%.

Compound CN(C)c1ccc(Nc2ncnc3ccc(Br)cc23)cc1 has an inhibition [1] of 104% and an inhibition [2] of 118%.

CC(C)(C)S(=O)N1Cc2cc(C(=O)NCC(F)(F)F)nc(-c3cccc(-c4cccc(F)c4)c3)c2[C@@H]1CCO (stereo not given in full) gave an inhibition [1] of 110% and an inhibition [2] of 103%.

Fc1cccc(Cl)c1/C=N/Nc1c(Cl)cncc1Cl gave an inhibition [1] of 101% and an inhibition [2] of 104%.

For C[C@H](CO)N1C[C@H](C)[C@@H](CN(C)C(=O)Nc2ccc3c(c2)OCO3)Oc2c(NC(=O)Nc3ccc(C(F)(F)F)cc3)cccc2C1=O, the inhibition [1] was 113% and the inhibition [2] was 105%.

Compound c1ccc2c(c1)Nc1ccncc1S2 has an inhibition [1] of 114% and an inhibition [2] of 106%.

With C=C1C(=O)[C@]23C[C@H]1CC[C@H]2[C@]1(C)[C@@H](O)CC[C@@](C)(C(=O)O)[C@H]1C[C@@H]3O the inhibition [1] was 98.4% and the inhibition [2] was 103%.

For Cc1cccc(C(=O)N[C@H](C(=O)Nc2nc3ccccc3[nH]2)C(C)C)c1, the inhibition [1] was 101% and the inhibition [2] was 70.1%.

C[C@@H]1CN([C@H](C)CO)C(=O)c2cc(NC(=O)Nc3ccc(C(F)(F)F)cc3)ccc2O[C@H]1CN(C)S(=O)(=O)c1cccs1 showed an inhibition [1] of 113% and an inhibition [2] of 96.8%.

With Cc1ccc(C(=O)c2cc([N+](=O)[O-])ccc2N2CCCCC2)c(C)c1 the inhibition [1] was 79.4% and the inhibition [2] was 54.3%.

In the case of COc1ccc2c(=O)cc(-c3ccncc3)oc2c1OC, the inhibition [1] is reported as 116% and the inhibition [2] is reported as 103%.

Work on c1ccc2c(-c3ccc4nncn4c3)cncc2c1 yielded an inhibition [1] of 92.3% and an inhibition [2] of 79%.

Compound Nc1nc(N)nc(-c2cc(O)ccc2O)n1 has an inhibition [1] of 105% and an inhibition [2] of 116%.

Brc1cccc(CSc2nnc(-c3ccncc3)o2)c1 gave an inhibition [1] of 105% and an inhibition [2] of 99%.

Work on CC1(Cc2ccc(Cl)cc2)C(=O)Nc2ccc(-c3cccnc3)cc21 (stereo not given) yielded an inhibition [1] of 107% and an inhibition [2] of 102%.

In the case of Cc1ccc(C(=O)Nc2cccc(C(F)(F)F)c2)cc1NC(=O)c1ccno1, the inhibition [1] is reported as 86.8% and the inhibition [2] is reported as 111%.

Work on COC(=O)c1ccc2c(c1)C(C)(C)C(/C=C/c1ccccc1O)=[N+]2C yielded an inhibition [1] of 81.4% and an inhibition [2] of 80.5%.

Cc1ncc(CO)c2c1Oc1nc(-c3ccccc3F)nc(SCC(=O)N(C)c3ccccc3)c1C2 gave an inhibition [1] of 105% and an inhibition [2] of 102%.

For CC(C)(C)c1nc(NC(=O)Nc2ccccc2)sc1Br, the inhibition [1] was 107% and the inhibition [2] was 103%.

In the case of FC(F)(F)c1nnc2c(Sc3ccccc3)nc3ccccc3n12, the inhibition [1] is reported as 92.8% and the inhibition [2] is reported as 88.4%.

Compound COc1ccc(-n2c(C)cc3cc(OC(C)=O)ccc32)cc1 has an inhibition [1] of 86.5% and an inhibition [2] of 70.9%.

In the case of CCOCC(=O)NC1CCc2cc(OC(=O)COCC)c(OC)c(OC)c2-c2ccc(SC)c(=O)cc21 (stereo not given), the inhibition [1] is reported as 45.7% and the inhibition [2] is reported as 85.3%.

In the case of COc1cccc(N2CCN(c3c(C#N)c(C(F)(F)F)nn3C)CC2)c1, the inhibition [1] is reported as 111% and the inhibition [2] is reported as 94.2%.

Cc1cccc(N2CCN(C(=O)CCn3c(=S)[nH]c4cc5c(cc4c3=O)OCO5)CC2C)c1 (stereo not given) gave an inhibition [1] of 109% and an inhibition [2] of 93.9%.

With Cc1ccc(C(=O)c2cncc(Br)c2)cc1 the inhibition [1] was 86.5% and the inhibition [2] was 93.4%.

Compound O=C(Nc1ccc(Br)c2ccccc12)c1ccc2ccccc2c1O has an inhibition [1] of 112% and an inhibition [2] of 104%.

Fc1ccc(-n2cc(-c3ccccc3)c3c(N4CCOCC4)ncnc32)cc1 gave an inhibition [1] of 110% and an inhibition [2] of 102%.

Nc1nc(/C=C/c2cccnc2)nc(-c2ccccc2O)n1 gave an inhibition [1] of 100% and an inhibition [2] of 110%.

Work on COc1cccc(/C=N/n2c(C3CCCCC3)n[nH]c2=S)c1 yielded an inhibition [1] of 97.2% and an inhibition [2] of 106%.

In the case of COc1cccc(-c2ccc3ncnc(NCc4cccc(C)c4)c3c2)c1, the inhibition [1] is reported as 118% and the inhibition [2] is reported as 104%.

Work on Cc1nnc(Sc2nc3ccccc3o2)c2ccccc12 yielded an inhibition [1] of 98.3% and an inhibition [2] of 107%.

With Cc1c(NC(=O)c2cc(-c3cccs3)nc3ccccc23)c(=O)n(-c2ccccc2)n1C the inhibition [1] was 112% and the inhibition [2] was 103%.

CN(c1ncnc(N)c1[N+](=O)[O-])C1CCS(=O)(=O)C1 (stereo not given) showed an inhibition [1] of 96.8% and an inhibition [2] of 104%.

With CC(=O)NC(CC(C)C)C(=O)NC(Cc1ccccc1)C(=O)CCl (stereo not given) the inhibition [1] was 97.3% and the inhibition [2] was 104%.
